How the values were obtained:
[1] = target: Rho-associated protein kinase 1 (Homo sapiens) (UniProt Q13464); details: at 1 µM;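 also: reported values are mean percent inhibition of ROCK1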
[2] = target: Rho-associated protein kinase 2 (Homo sapiens) (UniProt O75116); details: at 0.1 µM
[3] = target: Rho-associated protein kinase 2 (Homo sapiens) (UniProt O75116); details: at 1 µM
[4] = target: Ribosomal protein S6 kinase alpha-1 (Homo sapiens) (UniProt Q15418); details: at 0.1 µM
[5] = target: Ribosomal protein S6 kinase alpha-1 (Homo sapiens) (UniProt Q15418); details: at 1 µM
[6] = target: Ribosomal protein S6 kinase alpha-3 (Homo sapiens) (UniProt P51812); details: at 0.1 µM
[7] = target: Ribosomal protein S6 kinase alpha-3 (Homo sapiens) (UniProt P51812); details: at 1 µM
[8] = target: Ribosomal protein S6 kinase alpha-2 (Homo sapiens) (UniProt Q15349); details: at 0.1 µM
[9] = target: Ribosomal protein S6 kinase alpha-2 (Homo sapiens) (UniProt Q15349); details: at 1 µM
[10] = target: Ribosomal protein S6 kinase alpha-6 (Homo sapiens) (UniProt Q9UK32); details: at 0.1 µM
[11] = target: Ribosomal protein S6 kinase alpha-6 (Homo sapiens) (UniProt Q9UK32); details: at 1 µM
[12] = target: T1, Serine/threonine-protein kinase Sgk1 (Homo sapiens) (UniProt O00141); details: at 0.1 µM
T1 sequence (whole entry): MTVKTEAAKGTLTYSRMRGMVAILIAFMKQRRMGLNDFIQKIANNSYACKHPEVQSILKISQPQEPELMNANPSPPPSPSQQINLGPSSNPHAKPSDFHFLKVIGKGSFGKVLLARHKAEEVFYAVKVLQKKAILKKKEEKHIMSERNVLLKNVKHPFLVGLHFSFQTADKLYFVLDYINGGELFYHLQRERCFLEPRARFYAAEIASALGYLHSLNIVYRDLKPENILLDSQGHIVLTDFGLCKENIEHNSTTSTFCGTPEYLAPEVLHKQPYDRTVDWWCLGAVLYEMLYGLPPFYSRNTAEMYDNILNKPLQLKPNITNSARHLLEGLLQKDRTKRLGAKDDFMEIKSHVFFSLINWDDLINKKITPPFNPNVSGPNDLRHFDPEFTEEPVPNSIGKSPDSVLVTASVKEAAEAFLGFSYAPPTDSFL

[13] = target: T1, Serine/threonine-protein kinase Sgk1 (Homo sapiens); details: at 1 µM
[14] = target: T2, Serine/threonine-protein kinase Sgk2 (Homo sapiens) (UniProt Q9HBY8); details: at 0.1 µM
T2 sequence (whole entry): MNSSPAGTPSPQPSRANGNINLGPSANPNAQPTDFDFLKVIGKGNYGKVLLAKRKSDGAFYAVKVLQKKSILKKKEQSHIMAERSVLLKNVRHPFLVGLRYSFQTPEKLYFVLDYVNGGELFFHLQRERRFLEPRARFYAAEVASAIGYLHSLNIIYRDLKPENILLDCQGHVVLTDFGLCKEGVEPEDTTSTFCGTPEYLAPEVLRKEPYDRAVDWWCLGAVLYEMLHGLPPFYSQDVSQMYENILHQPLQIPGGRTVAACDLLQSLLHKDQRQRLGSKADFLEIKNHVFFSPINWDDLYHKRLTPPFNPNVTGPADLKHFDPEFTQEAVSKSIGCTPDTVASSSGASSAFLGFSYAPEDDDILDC

[15] = target: T2, Serine/threonine-protein kinase Sgk2 (Homo sapiens); details: at 1 µM
[16] = target: T3, Serine/threonine-protein kinase Sgk3 (Homo sapiens) (UniProt Q96BR1); details: at 0.1 µM
T3 sequence (whole entry): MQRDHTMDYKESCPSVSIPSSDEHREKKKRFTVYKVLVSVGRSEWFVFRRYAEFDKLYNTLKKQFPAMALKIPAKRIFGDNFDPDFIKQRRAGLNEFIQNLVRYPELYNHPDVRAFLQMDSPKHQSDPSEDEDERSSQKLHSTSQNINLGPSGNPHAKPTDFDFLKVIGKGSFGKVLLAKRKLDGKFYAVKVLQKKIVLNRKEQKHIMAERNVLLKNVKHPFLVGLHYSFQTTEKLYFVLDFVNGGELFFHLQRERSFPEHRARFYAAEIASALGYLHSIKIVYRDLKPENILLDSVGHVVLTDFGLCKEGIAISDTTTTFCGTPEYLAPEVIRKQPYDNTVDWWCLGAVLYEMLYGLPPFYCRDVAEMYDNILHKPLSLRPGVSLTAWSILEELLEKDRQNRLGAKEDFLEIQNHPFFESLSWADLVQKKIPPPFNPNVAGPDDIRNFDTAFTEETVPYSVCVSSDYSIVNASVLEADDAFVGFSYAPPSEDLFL

[17] = target: T3, Serine/threonine-protein kinase Sgk3 (Homo sapiens); details: at 1 µM
[18] = target: 5'-AMP-activated protein kinase catalytic subunit alpha-1 (Homo sapiens) (UniProt Q13131); details: at 0.1 µM
[19] = target: 5'-AMP-activated protein kinase catalytic subunit alpha-1 (Homo sapiens) (UniProt Q13131); details: at 1 µM
[20] = target: 5'-AMP-activated protein kinase catalytic subunit alpha-2 (Homo sapiens) (UniProt P54646); details: at 0.1 µM;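 also: mean inhibition measured on the AMPK complex of alpha2, beta1 and gamma1 subunits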
Sequence of 5'-AMP-activated protein kinase catalytic subunit alpha-2 (Homo sapiens) (P54646 whole entry, looked up): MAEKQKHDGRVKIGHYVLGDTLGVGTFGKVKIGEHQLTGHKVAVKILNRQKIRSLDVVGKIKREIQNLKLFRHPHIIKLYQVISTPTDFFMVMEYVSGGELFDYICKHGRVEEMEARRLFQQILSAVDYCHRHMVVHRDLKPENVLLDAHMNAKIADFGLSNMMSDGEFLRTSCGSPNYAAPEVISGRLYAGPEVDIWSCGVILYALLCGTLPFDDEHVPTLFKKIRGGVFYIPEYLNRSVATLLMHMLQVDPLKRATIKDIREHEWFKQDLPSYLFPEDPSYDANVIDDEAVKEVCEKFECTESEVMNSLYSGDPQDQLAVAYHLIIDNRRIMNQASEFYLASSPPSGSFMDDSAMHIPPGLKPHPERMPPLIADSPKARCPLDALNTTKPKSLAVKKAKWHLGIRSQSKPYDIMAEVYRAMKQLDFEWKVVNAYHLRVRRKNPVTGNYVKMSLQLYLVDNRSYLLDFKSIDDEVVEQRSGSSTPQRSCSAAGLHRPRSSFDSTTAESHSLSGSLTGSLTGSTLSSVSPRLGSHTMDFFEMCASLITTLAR

Sequence of Ribosomal protein S6 kinase alpha-3 (Homo sapiens) (P51812 whole entry): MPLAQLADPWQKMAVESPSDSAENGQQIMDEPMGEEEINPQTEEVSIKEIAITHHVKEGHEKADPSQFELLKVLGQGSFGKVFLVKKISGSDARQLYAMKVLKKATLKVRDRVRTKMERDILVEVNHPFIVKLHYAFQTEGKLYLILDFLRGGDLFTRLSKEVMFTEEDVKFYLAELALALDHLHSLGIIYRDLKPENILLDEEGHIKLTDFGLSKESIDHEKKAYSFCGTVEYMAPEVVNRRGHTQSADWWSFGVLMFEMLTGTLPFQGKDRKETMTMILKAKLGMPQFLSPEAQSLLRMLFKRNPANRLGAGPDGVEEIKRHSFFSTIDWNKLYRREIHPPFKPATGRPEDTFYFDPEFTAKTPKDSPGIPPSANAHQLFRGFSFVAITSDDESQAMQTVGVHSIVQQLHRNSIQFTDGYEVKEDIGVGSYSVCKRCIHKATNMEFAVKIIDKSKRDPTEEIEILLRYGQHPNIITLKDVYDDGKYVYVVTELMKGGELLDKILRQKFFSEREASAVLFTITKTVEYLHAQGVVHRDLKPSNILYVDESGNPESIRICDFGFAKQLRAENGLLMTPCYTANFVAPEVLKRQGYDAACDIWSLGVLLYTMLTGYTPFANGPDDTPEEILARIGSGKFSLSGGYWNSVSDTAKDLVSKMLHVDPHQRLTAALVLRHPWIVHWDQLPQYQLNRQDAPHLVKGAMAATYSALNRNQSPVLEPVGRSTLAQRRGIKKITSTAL
Sequence of Ribosomal protein S6 kinase alpha-6 (Homo sapiens) (Q9UK32 whole entry): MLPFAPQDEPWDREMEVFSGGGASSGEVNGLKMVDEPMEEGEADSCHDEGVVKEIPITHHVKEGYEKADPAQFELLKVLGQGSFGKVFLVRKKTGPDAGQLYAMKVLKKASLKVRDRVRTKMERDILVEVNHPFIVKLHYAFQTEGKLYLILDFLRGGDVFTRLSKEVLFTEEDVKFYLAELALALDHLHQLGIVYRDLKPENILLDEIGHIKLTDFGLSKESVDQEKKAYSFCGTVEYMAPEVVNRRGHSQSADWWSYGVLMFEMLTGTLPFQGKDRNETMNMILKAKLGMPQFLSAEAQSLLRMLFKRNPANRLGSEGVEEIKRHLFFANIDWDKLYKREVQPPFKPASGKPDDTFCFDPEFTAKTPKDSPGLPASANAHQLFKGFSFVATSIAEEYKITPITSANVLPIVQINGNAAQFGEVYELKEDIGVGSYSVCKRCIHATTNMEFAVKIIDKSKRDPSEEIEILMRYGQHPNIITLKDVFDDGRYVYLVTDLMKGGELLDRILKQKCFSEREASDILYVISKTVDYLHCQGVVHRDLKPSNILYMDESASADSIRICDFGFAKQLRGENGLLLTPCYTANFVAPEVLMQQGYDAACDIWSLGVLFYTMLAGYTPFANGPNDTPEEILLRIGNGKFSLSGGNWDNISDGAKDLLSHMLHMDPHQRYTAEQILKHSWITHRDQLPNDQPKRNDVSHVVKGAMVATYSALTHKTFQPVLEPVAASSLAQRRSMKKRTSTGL
Sequence of Rho-associated protein kinase 1 (Homo sapiens) (Q13464 2-1354 limits assumed): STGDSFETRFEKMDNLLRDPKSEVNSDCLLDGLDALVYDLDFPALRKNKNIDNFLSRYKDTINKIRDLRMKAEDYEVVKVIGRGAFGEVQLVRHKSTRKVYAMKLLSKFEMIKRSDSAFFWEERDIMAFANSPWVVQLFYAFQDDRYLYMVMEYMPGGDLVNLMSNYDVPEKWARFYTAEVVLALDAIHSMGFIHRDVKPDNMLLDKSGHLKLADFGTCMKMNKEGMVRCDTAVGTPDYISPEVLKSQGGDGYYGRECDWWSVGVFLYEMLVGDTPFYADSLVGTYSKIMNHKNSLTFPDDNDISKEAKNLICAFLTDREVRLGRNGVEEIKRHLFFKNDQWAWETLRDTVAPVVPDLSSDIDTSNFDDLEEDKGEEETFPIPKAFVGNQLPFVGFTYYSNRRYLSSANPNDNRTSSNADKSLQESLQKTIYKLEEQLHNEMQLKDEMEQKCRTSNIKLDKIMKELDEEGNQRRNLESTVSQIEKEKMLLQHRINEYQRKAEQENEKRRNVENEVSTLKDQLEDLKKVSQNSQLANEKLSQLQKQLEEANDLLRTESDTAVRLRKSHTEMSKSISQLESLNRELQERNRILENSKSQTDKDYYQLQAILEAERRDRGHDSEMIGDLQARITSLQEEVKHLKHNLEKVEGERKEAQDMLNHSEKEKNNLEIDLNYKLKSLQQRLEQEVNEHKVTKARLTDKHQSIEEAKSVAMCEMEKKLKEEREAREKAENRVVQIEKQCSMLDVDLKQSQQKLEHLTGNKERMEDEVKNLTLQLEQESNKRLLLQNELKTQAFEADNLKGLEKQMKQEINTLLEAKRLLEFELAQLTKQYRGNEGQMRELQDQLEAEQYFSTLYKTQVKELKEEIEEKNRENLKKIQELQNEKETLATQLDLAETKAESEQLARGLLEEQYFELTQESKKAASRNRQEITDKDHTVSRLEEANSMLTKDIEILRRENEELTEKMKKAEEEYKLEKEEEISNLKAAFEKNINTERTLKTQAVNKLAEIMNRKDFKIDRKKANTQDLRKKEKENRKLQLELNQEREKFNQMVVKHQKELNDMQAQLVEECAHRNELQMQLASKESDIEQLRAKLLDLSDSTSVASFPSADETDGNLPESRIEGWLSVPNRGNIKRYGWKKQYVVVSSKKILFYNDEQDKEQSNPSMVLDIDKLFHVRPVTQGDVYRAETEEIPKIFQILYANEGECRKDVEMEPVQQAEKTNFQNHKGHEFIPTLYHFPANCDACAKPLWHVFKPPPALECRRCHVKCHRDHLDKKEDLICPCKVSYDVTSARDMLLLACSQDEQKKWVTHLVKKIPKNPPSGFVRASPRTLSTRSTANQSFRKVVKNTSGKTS
Sequence of 5'-AMP-activated protein kinase catalytic subunit alpha-1 (Homo sapiens) (Q13131 whole entry, looked up): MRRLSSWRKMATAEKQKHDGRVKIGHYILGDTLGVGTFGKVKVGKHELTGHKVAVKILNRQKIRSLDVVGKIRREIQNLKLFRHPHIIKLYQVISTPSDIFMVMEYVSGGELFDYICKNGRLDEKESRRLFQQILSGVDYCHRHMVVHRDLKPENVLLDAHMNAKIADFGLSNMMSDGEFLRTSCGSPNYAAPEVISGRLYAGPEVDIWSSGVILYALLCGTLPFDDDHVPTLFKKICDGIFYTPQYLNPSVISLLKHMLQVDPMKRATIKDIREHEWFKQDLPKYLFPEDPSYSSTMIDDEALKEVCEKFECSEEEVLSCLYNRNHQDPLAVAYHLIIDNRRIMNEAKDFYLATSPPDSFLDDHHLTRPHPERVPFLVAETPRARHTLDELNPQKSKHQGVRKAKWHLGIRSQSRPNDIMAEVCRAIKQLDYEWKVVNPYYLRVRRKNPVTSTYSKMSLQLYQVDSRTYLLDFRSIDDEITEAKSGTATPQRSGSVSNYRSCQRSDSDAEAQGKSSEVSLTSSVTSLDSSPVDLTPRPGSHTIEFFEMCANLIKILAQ
Sequence of Ribosomal protein S6 kinase alpha-2 (Homo sapiens) (Q15349 whole entry): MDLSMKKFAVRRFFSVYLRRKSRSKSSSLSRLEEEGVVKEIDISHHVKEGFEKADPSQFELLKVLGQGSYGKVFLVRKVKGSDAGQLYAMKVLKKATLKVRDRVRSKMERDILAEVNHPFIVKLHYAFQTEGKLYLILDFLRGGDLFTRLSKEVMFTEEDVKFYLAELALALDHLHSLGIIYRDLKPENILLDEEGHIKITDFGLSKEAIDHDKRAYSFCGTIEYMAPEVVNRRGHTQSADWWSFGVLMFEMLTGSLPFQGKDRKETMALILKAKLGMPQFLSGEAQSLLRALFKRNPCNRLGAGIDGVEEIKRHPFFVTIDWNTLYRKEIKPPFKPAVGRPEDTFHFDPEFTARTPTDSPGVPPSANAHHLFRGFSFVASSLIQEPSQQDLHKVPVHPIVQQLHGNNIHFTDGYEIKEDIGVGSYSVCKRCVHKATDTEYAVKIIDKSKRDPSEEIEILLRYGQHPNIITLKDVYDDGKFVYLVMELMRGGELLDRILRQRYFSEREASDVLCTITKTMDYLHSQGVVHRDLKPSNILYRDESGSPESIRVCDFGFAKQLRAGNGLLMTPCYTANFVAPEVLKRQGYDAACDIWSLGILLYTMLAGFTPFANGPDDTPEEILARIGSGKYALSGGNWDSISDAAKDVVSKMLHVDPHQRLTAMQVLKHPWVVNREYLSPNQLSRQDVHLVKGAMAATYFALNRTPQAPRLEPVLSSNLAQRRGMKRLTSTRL

## NC(=O)c1sc(-n2cnc3ccccc32)cc1OCc1ccccc1Br
[1]
  inhibition: 3.15%
[2]
  inhibition: 2.13%
[3]
  inhibition: 3.77%
[4]
  inhibition: 1.32%
[5]
  inhibition: 3.02%
[6]
  inhibition: 1.56%
[7]
  inhibition: 2.97%
[8]
  inhibition: 3.5%
[9]
  inhibition: 4.96%
[10]
  inhibition: 2.09%
[11]
  inhibition: 5.17%
[12]
  inhibition: 2.26%
[13]
  inhibition: 2.46%
[14]
  inhibition: 4.32%
[15]
  inhibition: 4.07%
[16]
  inhibition: 1.99%
[17]
  inhibition: 2.42%
[18]
  inhibition: 2.42%
[19]
  inhibition: 4.09%
[20]
  inhibition: 7.19%

## CCn1c(-c2nonc2N)nc2c(C#CC(C)(C)O)nc(OCCNC)cc21
[1]
  inhibition: 4.86%
[2]
  inhibition: 3.51%
[3]
  inhibition: 5.7%
[4]
  inhibition: 0.22%
[5]
  inhibition: 4.86%
[6]
  inhibition: 1.84%
[7]
  inhibition: 5.57%
[8]
  inhibition: 3.02%
[9]
  inhibition: 7.49%
[10]
  inhibition: 0.98%
[11]
  inhibition: 2.45%
[12]
  inhibition: 1.88%
[13]
  inhibition: 2.66%
[14]
  inhibition: 2.29%
[15]
  inhibition: 4.48%
[16]
  inhibition: 2.71%
[17]
  inhibition: 13.9%
[18]
  inhibition: 2.74%
[19]
  inhibition: 8.37%
[20]
  inhibition: 4.37%

## CN1CCN(C(=O)c2ccc(NC(=O)Nc3ccc(N(C)c4ccnc(Nc5ccc(CS(C)(=O)=O)cc5)n4)cc3)cc2)CC1
[1]
  inhibition: 18.7%
[2]
  inhibition: 11.3%
[3]
  inhibition: 52%
[4]
  inhibition: 0.85%
[5]
  inhibition: 2.5%
[6]
  inhibition: 0.47%
[7]
  inhibition: 2.98%
[8]
  inhibition: 2.14%
[9]
  inhibition: 4.07%
[10]
  inhibition: 2.06%
[11]
  inhibition: 5.11%
[12]
  inhibition: 0.94%
[13]
  inhibition: 3.35%
[14]
  inhibition: 1.96%
[15]
  inhibition: 7.04%
[16]
  inhibition: 2.75%
[17]
  inhibition: 1.79%
[18]
  inhibition: 2.09%
[19]
  inhibition: 5.52%
[20]
  inhibition: 3.27%

## COc1cc(Nc2nccc(-c3cnn4ncccc34)n2)cc(OC)c1
[1]
  inhibition: 8.16%
[2]
  inhibition: 2.33%
[3]
  inhibition: 15%
[4]
  inhibition: 1.35%
[5]
  inhibition: 3.27%
[6]
  inhibition: 1.72%
[7]
  inhibition: 4.75%
[8]
  inhibition: 1.42%
[9]
  inhibition: 5.35%
[10]
  inhibition: 0.97%
[11]
  inhibition: 6.06%
[12]
  inhibition: 2.68%
[13]
  inhibition: 4.34%
[14]
  inhibition: 1.68%
[15]
  inhibition: -0.04%
[16]
  inhibition: 1.95%
[17]
  inhibition: 2.1%
[18]
  inhibition: 3.39%
[19]
  inhibition: 16.7%
[20]
  inhibition: 0.99%

## NS(=O)(=O)c1ccc(N/N=C2\C(=O)Nc3ccc(Cl)cc32)cc1
[1]
  inhibition: 2.29%
[2]
  inhibition: 3.76%
[3]
  inhibition: 10.6%
[4]
  inhibition: 1.95%
[5]
  inhibition: 4.81%
[6]
  inhibition: 1.84%
[7]
  inhibition: 3.95%
[8]
  inhibition: 1.83%
[9]
  inhibition: 2.94%
[10]
  inhibition: 0.98%
[11]
  inhibition: 3.15%
[12]
  inhibition: 3.68%
[13]
  inhibition: 7.28%
[14]
  inhibition: 2.41%
[15]
  inhibition: 5.65%
[16]
  inhibition: 4.29%
[17]
  inhibition: 3.61%
[18]
  inhibition: 6.79%
[19]
  inhibition: 16.1%
[20]
  inhibition: 1.86%

## Cc1nc(-c2ccccc2)n2nc(NCCCN3CCOCC3)ncc12
[1]
  inhibition: 0.26%
[2]
  inhibition: 2.1%
[3]
  inhibition: 0.91%
[4]
  inhibition: 1.44%
[5]
  inhibition: 5.36%
[6]
  inhibition: 2.6%
[7]
  inhibition: 7.74%
[8]
  inhibition: 3.24%
[9]
  inhibition: 7.6%
[10]
  inhibition: 2.39%
[11]
  inhibition: 12.8%
[12]
  inhibition: 2.86%
[13]
  inhibition: 2.79%
[14]
  inhibition: 2.32%
[15]
  inhibition: 0.65%
[16]
  inhibition: 0.22%
[17]
  inhibition: 1.99%
[18]
  inhibition: 2.89%
[19]
  inhibition: 6.04%
[20]
  inhibition: 3.08%

## C[C@@H](Oc1cc(-n2cnc3ccc(OCC4CCN(C)CC4)cc32)sc1C(N)=O)c1ccccc1C(F)(F)F
[1]
  inhibition: 12%
[2]
  inhibition: 1.51%
[3]
  inhibition: 12%
[4]
  inhibition: 5.1%
[5]
  inhibition: 32.7%
[6]
  inhibition: 11.8%
[7]
  inhibition: 52%
[8]
  inhibition: 3.14%
[9]
  inhibition: 30.9%
[10]
  inhibition: 13.2%
[11]
  inhibition: 54.9%
[12]
  inhibition: 0.5%
[13]
  inhibition: 2.02%
[14]
  inhibition: -2.58%
[15]
  inhibition: -0.14%
[16]
  inhibition: -1.97%
[17]
  inhibition: -2.55%
[18]
  inhibition: 5.76%
[19]
  inhibition: 32.6%
[20]
  inhibition: 2.88%

## CCOc1nccc2c1nc(-c1nonc1N)n2CC
[1]
  inhibition: 10.8%
[2]
  inhibition: 4.9%
[3]
  inhibition: 23.1%
[4]
  inhibition: 5.34%
[5]
  inhibition: 30%
[6]
  inhibition: 3.74%
[7]
  inhibition: 17.1%
[8]
  inhibition: 5.7%
[9]
  inhibition: 27.9%
[10]
  inhibition: 1.8%
[11]
  inhibition: 4.02%
[12]
  inhibition: 4.63%
[13]
  inhibition: 8.95%
[14]
  inhibition: 4.13%
[15]
  inhibition: 12.7%
[16]
  inhibition: 6.9%
[17]
  inhibition: 15.9%
[18]
  inhibition: 3.1%
[19]
  inhibition: 7.14%
[20]
  inhibition: 2.19%

## Cc1ccc2c(c1)/C(=N/Nc1ccc(S(N)(=O)=O)cc1)C(=O)N2
[1]
  inhibition: 2.75%
[2]
  inhibition: -0.99%
[3]
  inhibition: 2.52%
[4]
  inhibition: 0.21%
[5]
  inhibition: 0.22%
[6]
  inhibition: 0.34%
[7]
  inhibition: 2.42%
[8]
  inhibition: 0.05%
[9]
  inhibition: 3.92%
[10]
  inhibition: 1.62%
[11]
  inhibition: 2.46%
[12]
  inhibition: 0.97%
[13]
  inhibition: 1.07%
[14]
  inhibition: 1.13%
[15]
  inhibition: 0.76%
[16]
  inhibition: -0.94%
[17]
  inhibition: -1.14%
[18]
  inhibition: 1.77%
[19]
  inhibition: 6.53%
[20]
  inhibition: 0.59%

## COc1cc2ncnc(Nc3ccc(C)c(O)c3)c2cc1OC
[1]
  inhibition: 0.99%
[2]
  inhibition: 3.05%
[3]
  inhibition: 3.9%
[4]
  inhibition: 1.8%
[5]
  inhibition: 6.05%
[6]
  inhibition: 1.52%
[7]
  inhibition: 3.02%
[8]
  inhibition: 3.28%
[9]
  inhibition: 3.51%
[10]
  inhibition: 2.48%
[11]
  inhibition: 3.03%
[12]
  inhibition: 2.84%
[13]
  inhibition: 5.46%
[14]
  inhibition: 3.56%
[15]
  inhibition: 2.34%
[16]
  inhibition: 2.82%
[17]
  inhibition: 4.55%
[18]
  inhibition: 4.38%
[19]
  inhibition: 5.7%
[20]
  inhibition: 3.32%

## COc1cccc(-n2ncc3c(N/N=C/c4ccc(S(C)(=O)=O)cc4)ncnc32)c1
[1]
  inhibition: 1.16%
[2]
  inhibition: 1.71%
[3]
  inhibition: 1.85%
[4]
  inhibition: 1.45%
[5]
  inhibition: 0.53%
[6]
  inhibition: 1.53%
[7]
  inhibition: 0.98%
[8]
  inhibition: 1.87%
[9]
  inhibition: 4.48%
[10]
  inhibition: 0.99%
[11]
  inhibition: 3.2%
[12]
  inhibition: 3.81%
[13]
  inhibition: 10.1%
[14]
  inhibition: 6.74%
[15]
  inhibition: 4.33%
[16]
  inhibition: -0.55%
[17]
  inhibition: 2.6%
[18]
  inhibition: 1.41%
[19]
  inhibition: 2%
[20]
  inhibition: 3.56%

Reference: ChEMBL document CHEMBL1961873, “Compounds: GSK PKIS; Assays: Nanosyn kinase panel” (2012)
